About 7,900 targets were measured; listed, in parts, are those with a hit and a random draw of the rest. About 0.6% of all pairs of compound and target were hits.
The targets below were run with Cn1cc(-c2ccc3c(c2)CCN3C(=O)Cc2cccc(C(F)(F)F)c2)c2c(N)ncnc21 (assay: log2 fold change, soluble protein after heating vs DMSO (PISA); higher = thermal stabilisation; K562 cells, 10 uM, 30 min; active = over 0.2 and 3.5 SD of the protein, either way, in both replicates (recomputed)).
In short: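 K562 cells at 2×10^6 cells/mL were treated with 10 μM compound for 30 min. Aliquots were heated for 3 min across 48°C-58°C, pooled, and extracted in PBS with 0.5% NP-40 at 4°C; soluble protein was the supernatant after 21,000xg for 90 min. Soluble protein was quantified by TMTpro 16plex LC-MS/MS with channel sums equalised, and reported as log2 fold change in thermal stability against DMSO controls, with values from duplicates.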

Chain of UniProt P21964 (P21964 whole entry, looked up): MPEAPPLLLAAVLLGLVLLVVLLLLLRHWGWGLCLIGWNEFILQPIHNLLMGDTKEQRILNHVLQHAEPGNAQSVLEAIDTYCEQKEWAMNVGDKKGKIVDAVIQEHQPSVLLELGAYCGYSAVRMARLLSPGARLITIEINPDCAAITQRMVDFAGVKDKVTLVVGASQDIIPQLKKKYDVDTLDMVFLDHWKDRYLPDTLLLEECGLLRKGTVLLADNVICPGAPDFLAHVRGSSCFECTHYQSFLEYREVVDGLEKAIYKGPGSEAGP
Chain of UniProt Q96LT7 (Q96LT7 whole entry, looked up): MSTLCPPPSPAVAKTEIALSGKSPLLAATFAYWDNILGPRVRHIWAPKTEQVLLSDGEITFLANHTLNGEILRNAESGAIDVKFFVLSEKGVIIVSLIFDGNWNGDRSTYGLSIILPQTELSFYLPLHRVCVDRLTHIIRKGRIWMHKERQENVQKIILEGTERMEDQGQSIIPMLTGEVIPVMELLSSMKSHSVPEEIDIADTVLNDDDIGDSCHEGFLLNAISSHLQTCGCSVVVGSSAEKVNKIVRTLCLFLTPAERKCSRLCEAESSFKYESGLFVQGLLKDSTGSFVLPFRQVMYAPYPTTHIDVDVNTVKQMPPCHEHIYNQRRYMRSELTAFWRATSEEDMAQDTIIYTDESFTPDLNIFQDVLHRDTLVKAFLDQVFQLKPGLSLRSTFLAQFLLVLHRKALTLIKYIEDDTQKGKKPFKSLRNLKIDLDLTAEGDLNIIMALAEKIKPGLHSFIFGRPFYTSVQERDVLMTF
Chain of UniProt O75153 (O75153 whole entry, looked up): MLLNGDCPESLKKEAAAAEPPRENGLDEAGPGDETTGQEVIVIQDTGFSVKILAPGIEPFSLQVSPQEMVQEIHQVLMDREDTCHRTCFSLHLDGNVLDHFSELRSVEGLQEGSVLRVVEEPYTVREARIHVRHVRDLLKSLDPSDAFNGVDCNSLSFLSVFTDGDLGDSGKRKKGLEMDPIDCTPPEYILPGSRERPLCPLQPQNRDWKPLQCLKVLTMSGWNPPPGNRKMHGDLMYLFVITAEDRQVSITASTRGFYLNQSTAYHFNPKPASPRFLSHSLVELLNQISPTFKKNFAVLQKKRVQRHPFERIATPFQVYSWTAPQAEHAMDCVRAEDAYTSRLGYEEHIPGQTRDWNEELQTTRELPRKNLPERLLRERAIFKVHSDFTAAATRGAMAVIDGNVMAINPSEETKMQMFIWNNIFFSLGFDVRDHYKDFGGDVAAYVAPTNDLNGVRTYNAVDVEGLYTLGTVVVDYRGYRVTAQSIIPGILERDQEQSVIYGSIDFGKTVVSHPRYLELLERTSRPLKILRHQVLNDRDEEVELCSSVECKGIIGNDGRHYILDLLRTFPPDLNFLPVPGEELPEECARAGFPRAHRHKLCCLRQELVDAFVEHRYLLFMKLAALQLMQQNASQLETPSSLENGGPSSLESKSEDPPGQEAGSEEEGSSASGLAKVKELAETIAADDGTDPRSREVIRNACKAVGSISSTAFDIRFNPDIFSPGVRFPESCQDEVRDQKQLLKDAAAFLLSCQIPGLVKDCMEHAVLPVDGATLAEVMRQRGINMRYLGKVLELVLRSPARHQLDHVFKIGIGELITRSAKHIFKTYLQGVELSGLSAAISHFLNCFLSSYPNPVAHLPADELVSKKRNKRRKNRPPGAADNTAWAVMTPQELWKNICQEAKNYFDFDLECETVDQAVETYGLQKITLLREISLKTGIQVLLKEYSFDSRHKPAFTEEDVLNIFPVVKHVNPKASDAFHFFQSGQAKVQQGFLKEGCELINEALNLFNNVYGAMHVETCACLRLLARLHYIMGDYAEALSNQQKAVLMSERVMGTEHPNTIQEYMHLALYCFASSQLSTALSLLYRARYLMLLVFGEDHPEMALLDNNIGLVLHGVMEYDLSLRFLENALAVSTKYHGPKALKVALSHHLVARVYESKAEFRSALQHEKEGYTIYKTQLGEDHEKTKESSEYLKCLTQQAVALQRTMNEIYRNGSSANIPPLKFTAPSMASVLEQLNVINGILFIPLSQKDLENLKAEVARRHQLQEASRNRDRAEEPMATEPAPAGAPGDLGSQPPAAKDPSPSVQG
Chain of UniProt P14635 (P14635 whole entry, looked up): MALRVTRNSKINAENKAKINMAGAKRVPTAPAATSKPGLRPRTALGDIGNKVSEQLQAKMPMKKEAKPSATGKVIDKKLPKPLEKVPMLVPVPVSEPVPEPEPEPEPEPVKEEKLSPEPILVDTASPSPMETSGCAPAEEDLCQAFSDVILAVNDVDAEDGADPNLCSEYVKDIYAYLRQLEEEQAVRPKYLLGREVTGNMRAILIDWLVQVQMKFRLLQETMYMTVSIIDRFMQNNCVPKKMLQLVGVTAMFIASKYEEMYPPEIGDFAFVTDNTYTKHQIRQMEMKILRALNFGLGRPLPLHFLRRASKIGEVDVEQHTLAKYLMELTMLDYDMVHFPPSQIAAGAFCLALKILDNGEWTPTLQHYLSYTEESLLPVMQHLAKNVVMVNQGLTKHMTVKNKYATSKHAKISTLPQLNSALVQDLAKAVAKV
Chain of UniProt P08174 (P08174 whole entry, looked up): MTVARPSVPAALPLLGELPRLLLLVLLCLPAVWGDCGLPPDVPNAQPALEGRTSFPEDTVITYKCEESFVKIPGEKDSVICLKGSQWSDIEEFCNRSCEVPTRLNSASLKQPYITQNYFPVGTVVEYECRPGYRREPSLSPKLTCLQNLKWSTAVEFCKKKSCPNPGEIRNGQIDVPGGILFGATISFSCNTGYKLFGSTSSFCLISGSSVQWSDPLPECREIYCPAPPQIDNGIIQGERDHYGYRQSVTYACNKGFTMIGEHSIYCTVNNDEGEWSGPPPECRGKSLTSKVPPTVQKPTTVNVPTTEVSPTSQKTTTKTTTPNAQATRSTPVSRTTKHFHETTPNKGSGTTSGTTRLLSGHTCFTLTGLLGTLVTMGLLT
Chain of UniProt P09497 (P09497 whole entry, looked up): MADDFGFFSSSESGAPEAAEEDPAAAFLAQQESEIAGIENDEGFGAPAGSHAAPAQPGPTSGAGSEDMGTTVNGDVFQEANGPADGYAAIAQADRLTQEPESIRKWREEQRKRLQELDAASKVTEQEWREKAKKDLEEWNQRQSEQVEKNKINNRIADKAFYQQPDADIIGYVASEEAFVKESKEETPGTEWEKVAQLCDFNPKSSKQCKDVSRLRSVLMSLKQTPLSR
Chain of UniProt P48729 (P48729 whole entry, looked up): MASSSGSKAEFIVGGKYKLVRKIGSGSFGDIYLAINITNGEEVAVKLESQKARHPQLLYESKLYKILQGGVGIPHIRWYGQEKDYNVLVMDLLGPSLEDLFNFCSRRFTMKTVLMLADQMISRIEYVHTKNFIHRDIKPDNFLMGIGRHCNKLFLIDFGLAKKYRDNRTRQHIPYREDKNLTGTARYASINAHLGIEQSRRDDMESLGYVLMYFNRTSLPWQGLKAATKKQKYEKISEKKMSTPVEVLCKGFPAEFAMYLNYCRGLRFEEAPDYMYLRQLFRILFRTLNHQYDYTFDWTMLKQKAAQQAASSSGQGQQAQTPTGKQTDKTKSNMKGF
Chain of UniProt Q16630 (Q16630 whole entry, looked up): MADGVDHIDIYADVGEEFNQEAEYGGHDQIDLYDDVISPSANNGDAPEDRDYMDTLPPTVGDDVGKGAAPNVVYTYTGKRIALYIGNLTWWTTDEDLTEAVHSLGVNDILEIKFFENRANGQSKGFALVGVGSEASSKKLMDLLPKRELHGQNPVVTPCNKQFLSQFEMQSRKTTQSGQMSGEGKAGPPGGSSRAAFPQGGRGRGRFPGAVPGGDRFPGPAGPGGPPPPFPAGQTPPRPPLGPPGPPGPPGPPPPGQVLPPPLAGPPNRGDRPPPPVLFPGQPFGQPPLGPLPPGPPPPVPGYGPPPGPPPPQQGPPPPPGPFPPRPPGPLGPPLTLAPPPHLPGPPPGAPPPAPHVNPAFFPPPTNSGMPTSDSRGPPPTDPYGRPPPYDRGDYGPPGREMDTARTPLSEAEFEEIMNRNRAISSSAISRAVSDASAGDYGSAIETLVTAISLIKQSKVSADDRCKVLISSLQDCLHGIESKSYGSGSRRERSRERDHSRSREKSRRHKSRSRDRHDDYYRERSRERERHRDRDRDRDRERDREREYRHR
Chain of UniProt P51790 (P51790 whole entry, looked up): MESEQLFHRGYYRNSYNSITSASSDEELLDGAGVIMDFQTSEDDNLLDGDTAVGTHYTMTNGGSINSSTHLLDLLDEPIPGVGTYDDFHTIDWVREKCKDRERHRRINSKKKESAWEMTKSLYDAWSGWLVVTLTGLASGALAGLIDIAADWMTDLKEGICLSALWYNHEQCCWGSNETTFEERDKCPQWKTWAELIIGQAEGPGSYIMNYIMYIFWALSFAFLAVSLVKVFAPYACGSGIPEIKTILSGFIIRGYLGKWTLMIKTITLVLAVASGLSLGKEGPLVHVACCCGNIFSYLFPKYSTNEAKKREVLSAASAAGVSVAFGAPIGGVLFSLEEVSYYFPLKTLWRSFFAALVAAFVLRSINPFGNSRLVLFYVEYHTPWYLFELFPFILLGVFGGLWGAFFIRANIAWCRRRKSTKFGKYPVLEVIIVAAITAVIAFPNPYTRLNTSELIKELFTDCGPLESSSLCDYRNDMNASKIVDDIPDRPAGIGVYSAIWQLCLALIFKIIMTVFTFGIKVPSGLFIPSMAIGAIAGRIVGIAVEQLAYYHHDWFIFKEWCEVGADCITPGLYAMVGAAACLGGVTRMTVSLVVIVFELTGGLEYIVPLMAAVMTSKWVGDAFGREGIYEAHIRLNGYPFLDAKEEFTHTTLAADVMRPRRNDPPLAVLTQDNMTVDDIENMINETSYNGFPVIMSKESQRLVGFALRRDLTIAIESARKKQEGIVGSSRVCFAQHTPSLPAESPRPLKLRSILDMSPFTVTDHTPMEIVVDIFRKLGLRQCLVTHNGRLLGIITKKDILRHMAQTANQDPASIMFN
Chain of UniProt O15182 (O15182 whole entry, looked up): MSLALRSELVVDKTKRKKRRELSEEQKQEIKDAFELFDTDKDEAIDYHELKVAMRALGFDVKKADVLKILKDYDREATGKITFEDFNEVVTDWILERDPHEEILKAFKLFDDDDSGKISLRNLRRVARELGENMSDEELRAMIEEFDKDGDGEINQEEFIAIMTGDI

log2 fold change, inactive:
C9orf72 (UniProt Q96LT7) 0.085
CDK13 (UniProt Q14004) -0.028
CTBS (UniProt Q01459) -0.093
CCNB1 (UniProt P14635) 0.006
COMT (UniProt P21964) 0.073
CEPT1 (UniProt Q9Y6K0) 0.031
COPS4 (UniProt Q9BT78) 0.031
COASY isoform 2 (UniProt Q13057) 0.037
CNOT1 (UniProt A5YKK6) 0.023
CETN3 (UniProt O15182) -0.026
CPSF6 isoform 2 (UniProt Q16630) 0.039
CASTOR2 (UniProt A6NHX0) -0.019
CASC3 (UniProt O15234) -0.079
CLUH, A0A494C0R8 -0.018
CLTB (UniProt P09497) -0.02
CLCN3 isoform 2 (UniProt P51790) 0.017
CDC123 (UniProt O75794) 0.029
CD55 isoform 7 (UniProt P08174) -0.051
CLUH (UniProt O75153) 0.067
CSNK1A1 (UniProt P48729) -0.118
CNTN4 (UniProt Q8IWV2) 0.131
CDC42BPA isoform 6 (UniProt Q5VT25) 0.036
CDK5RAP1 (UniProt Q96SZ6) 0.044
